Measured values from PubChem BioAssay.
Activity calls are given as the source filed them.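 The calls were made as follows: active = thallium flux through the channel raised or lowered by more than 3 SD from vehicle-only wells, actives on both sides; inactive = the rest.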

What was measured:
Assay in all cases: BK channel mutant inhibitors and activators – cell-based, U2OS BacMam, thallium flux, beta subunits, selectivity assay, profiling panel (AID 1259406);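 also: initial slope of Thallos dye fluorescence rise after thallium is added; log ratio against the mean of 0.3% DMSO vehicle wells on the same plate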
F380Y = settings: U2OS BacMam BK variants, at 30 µM
F380Y/beta1 = settings: U2OS BacMam BK variants, at 30 µM
F380Y/beta2Delta = settings: U2OS BacMam BK variants, at 30 µM
F380Y/beta4 = settings: U2OS BacMam BK variants, at 30 µM
[1] = molecular target: Calcium-activated potassium channel subunit alpha-1 (Homo sapiens) + Leucine-rich repeat-containing protein 26 (Homo sapiens) (UniProt Q12791+Q2I0M4); settings: U2OS BacMam BK variants, F380Y/Slo1WT/gamma1, at 30 µM
Chain of Calcium-activated potassium channel subunit alpha-1 (Homo sapiens) + Leucine-rich repeat-containing protein 26 (Homo sapiens) (Q2I0M4 whole entry, looked up, one chain of several): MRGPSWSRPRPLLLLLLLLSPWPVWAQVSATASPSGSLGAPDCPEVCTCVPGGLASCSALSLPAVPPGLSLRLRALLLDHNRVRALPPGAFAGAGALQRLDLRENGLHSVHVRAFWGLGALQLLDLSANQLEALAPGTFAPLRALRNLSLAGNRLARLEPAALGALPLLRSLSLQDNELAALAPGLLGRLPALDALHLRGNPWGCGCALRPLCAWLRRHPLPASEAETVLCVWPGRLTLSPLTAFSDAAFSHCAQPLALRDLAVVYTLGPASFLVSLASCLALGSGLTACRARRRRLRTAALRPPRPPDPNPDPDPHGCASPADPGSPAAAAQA

R275C = settings: U2OS BacMam BK variants, at 30 µM
R275C/beta1 = settings: U2OS BacMam BK variants, at 30 µM
R275C/beta2Delta = settings: U2OS BacMam BK variants, at 30 µM
R275C/beta4 = settings: U2OS BacMam BK variants, at 30 µM
R275C/Slo1WT/beta2 = settings: U2OS BacMam BK variants, at 30 µM

Measured: log fold change Tl+ flux

O=C(OCCSc1sccc1[N+](=O)[O-])c1ccc(Cl)cc1
inactive: F380Y -0.00334 | F380Y/beta1 -0.009 | F380Y/beta2Delta 0.0128 | F380Y/beta4 -0.0285 | [1] -0.0095 | R275C 0.0114 | R275C/beta1 -0.0166 | R275C/beta2Delta 0.0149 | R275C/beta4 -0.01 | R275C/Slo1WT/beta2 0.0278

O=C(CSCc1csc2ccccc12)NCc1ccc2c(c1)OCO2
inactive: F380Y -0.00508 | F380Y/beta1 -0.0221 | F380Y/beta2Delta -0.0281 | F380Y/beta4 -0.0396 | R275C -0.0377 | R275C/beta1 -0.0155 | R275C/beta2Delta -0.0321 | R275C/beta4 -0.0151 | R275C/Slo1WT/beta2 -0.0571
active: [1] -0.13

Cn1c(SCc2ccc(C(F)(F)F)cc2)nnc1C(F)(F)F
active: R275C/beta1 -0.14 | R275C/beta4 -0.153
inactive: F380Y -0.0854 | F380Y/beta1 0.00114 | F380Y/beta2Delta -0.0293 | F380Y/beta4 0.0223 | [1] -0.00125 | R275C -0.0523 | R275C/beta2Delta -0.0607 | R275C/Slo1WT/beta2 -0.00318

CCOC(=O)C1CCCN(C(=O)Nc2c(-c3ccccc3)noc2C)C1 (stereo not given)
inactive: F380Y 0.0297 | F380Y/beta1 -0.0223 | F380Y/beta2Delta -0.00149 | F380Y/beta4 0.0159 | [1] 0.00293 | R275C -0.0483 | R275C/beta1 -0.0144 | R275C/beta2Delta -0.0161 | R275C/beta4 -0.0185 | R275C/Slo1WT/beta2 0.00733

COC(=O)C(O)(c1ccc(NC(=O)c2ccc(Cl)c(Cl)c2)cc1)C(F)(F)F (stereo not given)
active: F380Y/beta1 0.0948 | F380Y/beta4 0.112 | R275C 0.0903 | R275C/beta1 0.216 | R275C/beta2Delta 0.0948 | R275C/beta4 0.263
inactive: F380Y -0.0296 | F380Y/beta2Delta -0.0715 | [1] 0.0984 | R275C/Slo1WT/beta2 0.0206

Cc1cc(S(=O)(=O)c2ccc(Cl)cc2)sc1C(=O)NCC(O)c1ccccc1 (stereo not given)
inactive: F380Y 0.0511 | F380Y/beta1 0.0134 | F380Y/beta2Delta 0.000794 | F380Y/beta4 0.0168 | [1] -0.0326 | R275C -0.0286 | R275C/beta1 0.095 | R275C/beta2Delta 0.0132 | R275C/beta4 0.0561 | R275C/Slo1WT/beta2 -0.00987

CN(C)C=Nc1cc(Cl)c(-n2cccc2)cc1Oc1ccc(Cl)cc1
inactive: F380Y 0.0245 | F380Y/beta1 0.0128 | F380Y/beta2Delta -0.0305 | F380Y/beta4 -0.016 | [1] 0.0223 | R275C -0.0532 | R275C/beta1 -0.0556 | R275C/beta2Delta -0.0155 | R275C/beta4 -0.0061 | R275C/Slo1WT/beta2 -0.0144

O=C1C(=Cc2cc(-c3ccccc3)c(C(F)(F)F)s2)CSc2ccc(Cl)cc21
inactive: F380Y 0.00549 | F380Y/beta1 0.0168 | F380Y/beta2Delta 0.0287 | F380Y/beta4 -0.022 | [1] -0.0261 | R275C -0.00201 | R275C/beta1 -0.0099 | R275C/beta2Delta -0.0048 | R275C/beta4 0.0191 | R275C/Slo1WT/beta2 0.0572

O=C(NC1CCSC1)c1ccccc1NS(=O)(=O)c1ccccc1 (stereo not given)
active: R275C -0.153 | R275C/beta1 -0.151 | R275C/beta2Delta -0.158 | R275C/beta4 -0.0828
inactive: F380Y -0.000365 | F380Y/beta1 -0.00386 | F380Y/beta2Delta -0.00638 | F380Y/beta4 0.00736 | [1] -0.0334 | R275C/Slo1WT/beta2 -0.0155

COc1ccc(Oc2ccc([N+](=O)[O-])cc2C2=NC(=CN(C)C)C(=O)O2)cc1
inactive: F380Y -0.0336 | F380Y/beta1 -0.0257 | F380Y/beta2Delta -0.0604 | F380Y/beta4 -0.00321 | [1] -0.0547 | R275C -0.0108 | R275C/beta1 -0.015 | R275C/beta2Delta -0.0321 | R275C/beta4 -0.00628 | R275C/Slo1WT/beta2 -0.0407

Fc1ccc(CCc2ccc(F)cc2)cc1
inactive: F380Y -9.9e-05 | F380Y/beta1 -0.0289 | F380Y/beta2Delta 0.0449 | F380Y/beta4 0.0131 | [1] 0.0118 | R275C 0.0179 | R275C/beta1 0.0162 | R275C/beta2Delta 0.0454 | R275C/beta4 0.0168 | R275C/Slo1WT/beta2 -0.0303

CC1=NC2SC=C(c3ccccc3Cl)N2C(=O)C1 (stereo not given)
inactive: F380Y -0.0123 | F380Y/beta1 0.0244 | F380Y/beta2Delta -0.0252 | F380Y/beta4 0.00331 | [1] -0.0675 | R275C -0.0205 | R275C/beta1 0.0259 | R275C/beta2Delta -0.0444 | R275C/beta4 0.037 | R275C/Slo1WT/beta2 0.0321

COc1cccc(CC(=O)NC2CCN(c3nccc(C(F)(F)F)n3)CC2)c1
inactive: F380Y -0.0079 | F380Y/beta1 -0.0102 | F380Y/beta2Delta 0.00797 | F380Y/beta4 -0.0197 | [1] -0.0334 | R275C -0.0558 | R275C/beta1 -0.0259 | R275C/beta2Delta -0.00912 | R275C/beta4 0.0415 | R275C/Slo1WT/beta2 0.0233

NC(C=Cc1cc(C(F)(F)F)cc(C(F)(F)F)c1)=NOC(=O)c1c(F)cccc1F
inactive: F380Y -0.0565 | F380Y/beta1 0.0127 | F380Y/beta2Delta -0.0278 | F380Y/beta4 -0.0864 | [1] -0.0341 | R275C -0.0159 | R275C/beta1 -0.0569 | R275C/beta2Delta -0.0168 | R275C/beta4 0.0381 | R275C/Slo1WT/beta2 0.0436

O=C(NCc1ccc2c(c1)OCO2)C1CCN(C(=O)OCc2ccccc2)CC1
active: F380Y/beta1 -0.0838
inactive: F380Y 0.035 | F380Y/beta2Delta -0.059 | F380Y/beta4 -0.064 | [1] 0.019 | R275C 0.0676 | R275C/beta1 0.0117 | R275C/beta2Delta -0.0269 | R275C/beta4 -0.0162 | R275C/Slo1WT/beta2 0.0194

CCOC(=O)CN(C=NC#N)c1ccc(OC)cc1
inactive: F380Y -0.0235 | F380Y/beta1 0.0113 | F380Y/beta2Delta -0.0114 | F380Y/beta4 0.0329 | [1] 0.0663 | R275C 0.0146 | R275C/beta1 -0.0574 | R275C/beta2Delta -0.0152 | R275C/beta4 -0.00948 | R275C/Slo1WT/beta2 0.0303

N=C(N)Cc1c(Cl)cccc1Cl
inactive: F380Y 0.017 | F380Y/beta1 0.00557 | F380Y/beta2Delta -0.000365 | F380Y/beta4 -0.0202 | [1] -0.0432 | R275C 0.0228 | R275C/beta1 0.0441 | R275C/beta2Delta 0.028 | R275C/beta4 0.0274 | R275C/Slo1WT/beta2 0.00537

COC(=O)c1cc(-c2nc(-c3ccc(Cl)cc3Cl)cs2)c(SC)s1
inactive: F380Y -0.0122 | F380Y/beta1 -0.00509 | F380Y/beta2Delta 0.0439 | F380Y/beta4 0.00731 | [1] 0.00703 | R275C -0.00909 | R275C/beta1 -0.0387 | R275C/beta2Delta 0.0331 | R275C/beta4 -0.0197 | R275C/Slo1WT/beta2 -0.00912

CSc1nc(C)nc(Sc2cccc(C(F)(F)F)c2)c1C#N
inactive: F380Y -0.0573 | F380Y/beta1 0.0287 | F380Y/beta2Delta 0.00499 | F380Y/beta4 0.0691 | [1] 0.0378 | R275C -0.0292 | R275C/beta1 -0.00668 | R275C/beta2Delta -0.023 | R275C/beta4 0.00747 | R275C/Slo1WT/beta2 0.00901

COc1ccc(CCN=Cc2ccccn2)cc1OC
inactive: F380Y -0.038 | F380Y/beta1 0.0306 | F380Y/beta2Delta 0.00295 | F380Y/beta4 -0.00225 | [1] -0.032 | R275C -0.0485 | R275C/beta1 -0.0399 | R275C/beta2Delta -0.0772 | R275C/beta4 -0.0204 | R275C/Slo1WT/beta2 -0.00322

CS(=O)(=O)NNc1c(Cl)cc(Cl)cc1Cl
inactive: F380Y 0.00053 | F380Y/beta1 -0.000501 | F380Y/beta2Delta -0.00312 | F380Y/beta4 0.0402 | [1] 0.016 | R275C 0.0374 | R275C/beta1 -0.0143 | R275C/beta2Delta 0.00102 | R275C/beta4 0.0275 | R275C/Slo1WT/beta2 0.0607

CC(=NO)c1ccc2c(c1)C(C)(C)CCC2(C)C
inactive: R275C -0.00509 | R275C/beta1 0.0184 | R275C/beta2Delta -0.00725 | R275C/beta4 -0.0253 | R275C/Slo1WT/beta2 -0.0443
active: F380Y -0.246 | F380Y/beta1 -0.197 | F380Y/beta2Delta -0.444 | F380Y/beta4 -0.152 | [1] -0.146

Nc1ccc(Cl)cc1-c1nc2ccccc2[nH]1
inactive: F380Y -0.0882 | F380Y/beta1 -0.0427 | F380Y/beta2Delta -0.0974 | [1] -0.0918 | R275C -0.0721 | R275C/beta2Delta -0.0678 | R275C/beta4 -0.0366 | R275C/Slo1WT/beta2 0.00169
active: F380Y/beta4 -0.0939 | R275C/beta1 -0.112

Cn1ncc2ccccc2c1=O
inactive: F380Y 0.0178 | F380Y/beta1 0.0239 | F380Y/beta2Delta 0.0287 | F380Y/beta4 0.0126 | [1] -0.0763 | R275C -0.0283 | R275C/beta1 -0.0396 | R275C/beta2Delta 0.0689 | R275C/beta4 -0.014 | R275C/Slo1WT/beta2 0.00701
